# Hit rate of the full screen: of about 290,000 compounds, about 3,000 (1%) were called active. This excerpt belongs to a sample that is enriched for actives. Unmarked numbers belong to inactive results. Rule as the data show it: active = inhibition mostly above about 36% (no sharp cut-off); inactive = mostly below about 34%.
# Assay: NOD1 signaling inhibitors, primary screen, cell-based, luminescence, uHTS (AID 1578);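 also: HEK-293T reporter cells stimulated with the NOD1 agonist gamma-tri-DAP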
# Conditions: NOD1-driven NF-kB luciferase reporter cells, at 4 µM, hits give high values
row,Structure (SMILES),inhibition
1,CSC1=C(C#N)C(c2ccccc2Cl)C(C(=O)c2cccs2)C(O)(C(F)(F)F)N1 (centres undefined),-8.1%
2,Cc1ccc(C(=O)NC(NCc2ccccc2)C(Cl)(Cl)Cl)cc1 (centres undefined),5.2%
3,O=C(O)c1ccc(S(=O)(=O)c2ccc3c(c2)C(=O)N(c2ccc(O)cc2)C3=O)cc1,-1.2%
4,CNc1ccn(C2CCCO2)c(=O)n1 (centres undefined),1.2%
5,CCOC(=O)CCNC(=O)N1CCCC(Cc2ccccc2)(C(=O)OCC)C1 (centres undefined),-26.2%
6,COc1ccc(C(=O)CSc2n[nH]c(N)n2)cc1,-10%
7,CCOC(=O)c1ccc(N2C(=O)C(C)=C(C)C2=O)cc1,-37.3%
8,O=C(COc1ccccc1)NCc1ccc(-n2cccc2)cc1,-34.8%
9,Cc1ccc2sc(N(CCN(C)C)C(=O)c3ccc(S(=O)(=O)N4CC(C)OC(C)C4)cc3)nc2c1C (centres undefined),-6.4%
10,Cc1ccc(-c2cc(C)nc3ncnn23)cc1,-4.1%
11,CC1CCN(C(=O)COc2cccc3c2CCN(Cc2ccccc2)C3=O)CC1,-16%
12,Cc1cc(C)c2[nH]c(O)c(N=NC(=S)NCC3CCCO3)c2c1 (centres undefined),-5.7%
13,CC1(C)Cc2c(sc3c2c(=N)n(Cc2ccco2)c(=O)n3CC(=O)Nc2ccc(Cl)cc2)CO1,1%
14,N#C/C(=C(/O)CCl)c1nc(-c2ccccc2)cs1,-4.2%
15,O=c1c2c(nc3cc(-c4ccccc4)[nH]n13)CCC2,-31.8%
16,O=C(NNS(=O)(=O)c1ccc(F)cc1)C1CC(c2cccnc2)=NO1 (centres undefined),51% (active)
17,Cc1ccc(-n2nc(-c3ccccc3)cc2Nc2ccccc2N)cc1,-9.6%
18,COC(=O)CN1C(=S)N(c2ccc(Cl)cc2)C(=O)C1CC(=O)Nc1ccccc1 (centres undefined),-29.4%
19,CCOC(=O)COn1c(=O)c(-c2ccccc2)[n+]([O-])c2ccccc21,0.2%
20,CC(OC(=O)c1ccco1)C(=O)NC1CCCC1 (centres undefined),-27.9%
21,CC1=CN2C(=N)/C(=C/c3ccc(Sc4ccc(Cl)cc4)o3)C(=O)N=C2S1,76.7% (active)
22,CC1Cc2ccccc2N1c1ncnc2c1nnn2Cc1ccccc1 (centres undefined),-0.2%
23,CCN(CC)c1ccc(NC(=O)CN2C(=O)CC(C)(C)S(=O)(=O)c3ccccc32)c(C)c1,-6.7%
24,COc1ccc(-c2cc(=O)oc3cc(OCC(C)=O)ccc23)cc1,-12.9%

row,Structure (SMILES),inhibition
1,CC1CCCN(c2ncnc3c2cnn3-c2ccc(Cl)cc2)C1 (centres undefined),73.3% (active)
2,Cc1cc(/C=C2\Sc3ccccc3N2C)cc(C)[n+]1CC1CCCO1 (centres undefined),56.7% (active)
3,COc1ccc(C2CC(c3ccc4ccccc4c3OC(C)=O)=NN2C(C)=O)cc1 (centres undefined),-2.5%
4,COc1ccc(-c2csc(Nc3ccc(O)cc3)n2)cc1,56.7% (active)
5,COc1cc2c(cc1OC)C(c1cc(Br)ccc1F)N(C(=O)CCl)CC2 (centres undefined),37.2% (active)
6,CCOC(=O)Cn1c(=O)oc2cc(S(=O)(=O)N(C)c3ccc(OC)cc3)ccc21,3.5%
7,CCNC(=S)N/N=C(\C)c1ccc2ccccc2c1OC(F)F,-20.3%
8,Cc1ccc(-c2nc3n(n2)Cc2ccccc2-3)cc1,-27.4%
9,CCOC(=O)c1nnn(CC(=O)NC(=O)Nc2ccccc2)c1C(=O)OCC,-7.4%
10,COc1cc(OC)cc(-c2nnc(SCC(=O)N(Cc3ccccc3)C(C)(C)C)o2)c1,14.6%
11,COc1ccc(N=Cc2cc(Cc3ccccc3Cl)cc([N+](=O)[O-])c2O)cc1OC,62.4% (active)
12,CCc1ccc(N2CN=c3s/c(=C\c4ccccc4)c(=O)n3C2)cc1,-13%
13,O=C(Cc1ccc(Br)cc1)NC1CCCc2ccccc21 (centres undefined),-30.2%
14,COc1cc(Cl)c(C)cc1NC(=O)c1ccc(NS(=O)(=O)c2ccc(F)c(F)c2)cc1,14.5%
15,Cc1cc(/C=N/N2CCN(C)CC2)c(C)n1-c1ccc(Cl)cc1,-8.4%
16,O=C(CCl)Nc1cccc(-c2cnc3ccccc3n2)c1,104% (active)
17,Oc1[nH]c2ccccc2c1N=Nc1cccc(Cl)c1,-10.3%
18,O=C(CC1NCCNC1=O)Nc1ccccc1 (centres undefined),-14.1%
19,COCCNC(=S)N(CCc1c(C)[nH]c2ccccc12)Cc1ccco1,-30.2%
20,CC(C)(C)c1ccc(OCc2ccc(C(=O)NN)o2)cc1,-4.2%
21,CCN(CC)S(=O)(=O)c1ccc(N2CCOCC2)c(NC(=O)c2ccc3ccccc3c2)c1,-17%
22,N=c1ccn(Cc2ccc(Cl)cc2)cc1,30.5%
23,CC(C)N(C(=O)CO/N=C/c1cccc([N+](=O)[O-])c1)C(C)C,-4.4%
24,CCc1ccccc1NC(=O)Nc1ccc(F)cc1,-25.3%

row,Structure (SMILES),inhibition
1,O=C(CCc1nnc(CCC2CCCCC2)o1)NCCc1ccccn1,-21.2%
2,O=C(O)CNC(=O)CCN1C(=O)c2ccccc2C1=O,-13.4%
3,Cc1ccc(C(=O)N/N=C(/CC(=O)c2cccs2)C(F)(F)F)cc1,70% (active)
4,CN1C2CCC1/C(=C\c1ccccc1)C(=O)/C2=C\c1ccccc1,36.3%
5,CCC(C)Oc1cc(-c2ccnc(Nc3cccc(Cl)c3)n2)ccn1 (centres undefined),47% (active)
6,Cn1c(-c2ccccc2)cnc1SCC(=O)N1CCCCC1,32% (active)
7,CCC(C)[C@H](NC(=O)N1CCn2c1nc1ccccc12)C(=O)NCc1ccccc1 (some centres undefined),-0.4%
8,COc1ccc(/C=C2\CCC(C3CCCC3)C2=O)cc1Cn1nc(C)cc1C (centres undefined),26.4%
9,CCn1cc(Br)c(C(=O)Nc2sc3c(c2C(N)=O)CCCC3)n1,-18.1%
10,CCc1nnc(NC(=O)CCC(=O)N2CCC(Cc3ccccc3)CC2)s1,-19.4%
11,Cc1ccc(S(=O)(=O)N2CCN=C2SCc2ccccc2)cc1,-1.7%
12,O=C(Nc1ccc(N2CCCCC2)cc1)c1ccccn1,89.3% (active)
13,O=C(c1ccc(Br)cc1)C(CN1CCOCC1)c1ccccc1 (centres undefined),5.4%
14,O=C(CN1CCSc2ccccc21)NCCCc1ccccc1,-29.8%
15,CCC(CC)=N/N=C/c1c(O)n(CC)c2cc(C3=NNC(=O)CC3)ccc12,60.5% (active)
16,Cc1cnc(NC(=O)c2sc3ccccc3c2Cl)s1,105% (active)
17,CC12CN3CC(C)(CN(C1)C3c1ccc(F)cc1)C2 (centres undefined),-30.5%
18,CCc1c(C)nc(SCC(=O)N2CCCCC2CC)[nH]c1=O (centres undefined),-11.1%
19,CC(C)C(NC(=O)C(C)N1C(=O)c2ccccc2C1=O)c1ccccc1 (centres undefined),-7.4%
20,Cc1ccc2oc(C(=O)N(CCO)Cc3ccccc3)c(C)c2c1,-6.1%
21,CCc1ccc(NC(=S)N2CCN(S(=O)(=O)c3ccccc3)CC2)cc1,-13.5%
22,O=C(Nc1ccc(C(=O)N2CCOCC2)cc1)Nc1cccc(C(F)(F)F)c1,60% (active)
23,O=C(Nc1ccc(S(=O)(=O)N2CCCC2)cc1)c1ccc(CN2CCOCC2)cc1,44.6%
24,C=CC[n+]1c(-c2ccc(C)cc2)csc1Nc1c(C)n(C)n(-c2ccccc2)c1=O,8.4%

row,Structure (SMILES),inhibition
1,COc1cc(NC(=O)[C@H](C)NC(=O)N2CCn3c2nc2ccccc23)cc(OC)c1,5.6%
2,O=C(NC1CCCC1)c1ccc(Cl)c(S(=O)(=O)N2CCCCC2)c1,10.6%
3,NC(=O)Nc1ccc(Cl)cc1,0.2%
4,COc1ccc(-c2nnc(SCC(=O)N3c4ccccc4Sc4ccccc43)o2)cc1,-16.3%
5,COc1ccc(OC)c(C(=O)NC(CC(N)=O)c2ccc(N3CCC(N4CCCC4)CC3)c([N+](=O)[O-])c2)c1 (centres undefined),5.4%
6,O=C(NCc1ccco1)C12CN(Cc3ccccc3)CC1C(c1ccc([N+](=O)[O-])cc1)=NO2 (centres undefined),10.3%
7,C=CCN(CC=C)c1cnn(-c2nc3ccccc3[nH]2)c(=O)c1Cl,11.7%
8,CCOc1ccc(NC(=O)C2CC(=O)N(C)C(=Nc3ccc4c(c3)OCO4)S2)cc1 (centres undefined),-34.5%
9,Cn1c(N)c(C(=O)CCl)c(=O)n(Cc2ccccc2)c1=O,43.7%
10,O=C(O)C1CCCN(S(=O)(=O)c2ccc(Cl)s2)C1 (centres undefined),-19.7%
11,COc1ccc(C2CC(c3cccs3)=NN2S(C)(=O)=O)cc1OC (centres undefined),-25.1%
12,O=C(C1=NN[C@@H]2C(=O)N(c3cccc(C(F)(F)F)c3)C(=O)[C@H]12)c1ccc2ccccc2n1,87.5% (active)
13,CC(=O)N1[C@H](C)C=C[C@]1(Cc1ccccc1)C(=O)NCc1cc(F)cc(C(F)(F)F)c1,5.4%
14,Cc1ccc(-c2nc3cnccn3c2Nc2c(C)cccc2C)o1,71% (active)
15,Cc1ccc(-c2nc3ccc(Cl)cc3c(=O)n2O)cc1,1.3%
16,CCC(C(=O)c1ccc2ncccc2c1)c1ccccc1 (centres undefined),-3.6%
17,CC1CN(S(=O)(=O)c2cccs2)CC(C)O1 (centres undefined),34.6% (active)
18,COc1ccccc1C(=O)Nc1ccccc1C(=O)N1C(C)CCCC1C (centres undefined),-5%
19,CCOC(=O)C1CCN(C(=O)CCc2ccc(S(=O)(=O)NC(C)C)cc2)CC1,-6.7%
20,CCOc1cc(CNc2ccccc2)cc(Br)c1OCC(=O)NC(C)(C)C,4.8%
21,Cc1cccc(N2CCN(Cc3nc(-c4ccc(F)cc4F)oc3C)CC2)n1,-6.3%
22,CCCC(O)(CCC)C(=O)NN(C(=O)CCl)c1ccccc1,-30.8%
